Among the data in the supplement of paper PMC10105736 are MAPPIT interaction score values, retold here.

A number with no mark means an inactive call.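 How the source made its calls: active = MAPPIT score above the 99th percentile of random reference set scores in the same batch; inactive = at or below it.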

Experiment in all cases: MAPPIT interaction score (arbitrary units); higher = stronger binary interaction signal, active = hit call of the paper
For one test, the target named is Kaz. To be noted: MAPPIT configuration: N-N; pair source set: Curagen_low_conf.
In the next test the target is Ing3. Conditions: MAPPIT configuration: N-N; pair source set: Curagen_low_conf.
Another test concerns the target Jupiter. Conditions: MAPPIT configuration: N-N; pair source set: DPIM.
A further test deals with LTV1. Conditions: MAPPIT configuration: N-N; pair source set: screen_1.
The next test addresses Jheh2. To be noted: MAPPIT configuration: N-N; pair source set: Lit-BS-16.
In a further test the target is Pfdn2. To be noted: MAPPIT configuration: N-N; pair source set: Lit-BM-16.
Another test concerns the target JIL-1. Conditions: MAPPIT configuration: N-N; pair source set: Lit-BM-16.
The target of another test is TrxT. Conditions: MAPPIT configuration: N-N; pair source set: screen_2.
For another test, the target named is LRR. To be noted: pair source set: RRS.
The next test deals with JMJD4. To be noted: MAPPIT configuration: N-N; pair source set: Curagen_low_conf.
In the next test the target is Pdha. Conditions: MAPPIT configuration: N-N; pair source set: Lit-BS-16.
A further test concerns the target Pih1D1. Conditions: MAPPIT configuration: N-N; pair source set: Finley_Y2H.
Another test has as its target Sms. Conditions: MAPPIT configuration: N-N.
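Further: HEK293T cells with Epo stimulation, STAT-responsive firefly luciferase reporter, fold induction versus unstimulated cells divided by the larger fold induction of two negative controls lacking either bait or prey.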

B1: Cpn (protein)
chain: MEPGTIPSPVSAPVAAPVTPSAVAAPVQVVSPAAVAPAPAAPIAVTPVAPPPTLASVQPATVTIPAPAPIAAASVAPVASVAPPVVAAPTPPAASPVSTPPVAVAQIPVAVSAPVAPPVAATPTPVAPIPVAAPVIATPPVAASAPTPAAVTPVVSPVIATPPVVPANTTVPVAAPVAAVPAAVPVVAPVLAPAVAPAVAPVVAETPAPPPVAEIPVATIPECVAPLIPEVSVVATKPLAAAEPVVVAPPATETPVVAPAAASPHVSVAPAVETAVVAPVSASTEPPVAAATLTTAPETPALAPVVAESQVAANTVVATPPTPAPEPETIAPPVVAETPEVASVAVAETTPPVVPPVAAESIPAPVVATTPVPATLAVTDPDVTASAVPELPPVIAPSPVPSAVAETPVDLAPPVLPPVAAEPVPAVVAEETPETPAPASAPVTIAALDIPEVAPVIAAPSDAPAEAPSAAAPIVSTPPTTASVPETTAPPAAVPTEPIDVSVLSEAAIETPVAPPVEVTTEVAVADVAPPEAAADLIIEPVEPPAPIPDLLEQTTSVPAVEAAESTSSPIPETSLPPPNEAVASPEVAVAPITAPEPIPEPEPSLATPTEPIPVEAPVVIQEAVDAVEVPVTETSTSIPETTVEYPVAEKVLDPAITEAPVTTQEPDVANINDGAPATEITTPAVEIVTAAAEVSDTAIPLIDPPVPQEIAVAEIPETETKPAEVIVEQSTIPIEAPVPEVSKYAEPVISEAPAAEVPITAGDNPDNTSVGISEVVPTIAEKAVEEVPTSEIPEQSSSPSDSVPVAKITPLLRDLQTTDVSLLAIAATLDAIGEKLKDQKARNQQVMDRLCEIEKILGPPKSN
Turning to B1, the MAPPIT interaction score in the test with Kaz is 0.293.

B2: HBS1 (protein)
chain: MSRHRIVRTMDYNDEYDGYDDIYGHSVEDEHCISPTDAQQWLYDRARGQQSISAFISKNKDIQEEEADEDEDEDAAFAKARRDSESFQMPQLDEIEQAKLSSCVDEVRSVVGDAVSERRIVETSMKFDYDMQKILDEILNEETNKSAKPAVNKMKAPAAPVLPKTVSKTVPTPPPKISLKEPRRGFEIPSPKVPSSPVVSGRNTPVDISAGDDISRSSATVFKVSKEQAVRNARQLYEKERADQKSHIHMIVIGHVDAGKSTLMGHLLYDTGNVSQRVMHKHEQESKKLGKQSFMYAWVLDETGEERARGITMDVGQSRIETKTKIVTLLDAPGHKDFIPNMISGATQADVALLVVDATRGEFESGFELGGQTREHAILVRSLGVNQLGVVINKLDTVGWSQDRFTEIVTKLKSFLKLAGFKDSDVSFTPCSGLTGENLTKKAQEPALTNWYSGRHLLDVIENFKIPERAIDRPLRMSVSDIYKGTGSGFCISGRVETGVLCLNDKVLVGASREQAQVKSLTMNEFPQTCVFAGDQVSVTLPALDINNVTVGCIISDPQTPIPVTTRFQARIIVFNVKVPITMGFPVLLHHQSLIEPAVVCKLTASIHKSTGEVVKKKPRCLGNNSCALVELETSRPICIERYADFKELGRVMLRVAGVTIAAGMVTKIR
Consider B2, for which the MAPPIT interaction score in the test with Ing3 was 0.0794.

B3: rswl (protein)
chain: MLKHFARWRLGSQLLKGCAAPVRQASKTSSAENLIAGTEEPQKKFVNPFSQPAPALSNDTISENKEERDKRLKVLQLEADIAHQEGRRVPSLEFFKDHHWEHVLTLPTKSARIKYFGYLWQIEMKKEADQRKKAERAKEAERRVAEMRKEREENTHIIYGLGHTSLFLRIYDTTINHWQNNRLTRAMQFAPKMVLDCSYDEHMNNREATYAAKQLMMCFAENRMNDEPFDLHYCNTQMDSRCMQSLQRYIPTMHNPEFPINLHSKCFTELFPKQNLVYLTPHCREDLVTYNPDDIYIVGAMVDTMNNEPLSLAKAKRLGLRMARLPLDRYLQWGSGSGKSLTLNQMINIMLDLKKTGDWDTALKHVPRRKVVQNEFQPRREKDHWSTGTRARKLNMRIDHLFDFDENRRQATSYATPQNVRQRREGLEFQLDTWATGKQKKKQRQN
B3: the MAPPIT interaction score with Jupiter is 0.211.

B4: bys (protein)
chain: MGKPKKANVATIKNVNLEKQITEGRVAKNKNKDKVKLRAEESANIDARSSQKILAAAKLQQLELDEENFPSLVTVKKVNFSLNDGHVKEDEEVNETDLMADLDMDEDDVAAFERFQQPAQEGKRTLHLSKMIMQKIQEKEADIHTKISDEGSLKIEEIDPKVKEMYEGVRDVLKRYRSGKIPKAFKIIPKLRNWEQILFITEPHNWSAAAMFQGTRIFCSVLSQAMAQRFYNLVLLPRVRDDLCEYKKLNMHLYNALKRALFKPAAFMKGIILPLLEGGDCTLREAIIFGSVVARSSIPVLHSSACLLKICEMAYSGANSIFIRYFLDKRYALPYRVVDAAVFHFLRFENDKRELPVLWHQSLLTFAQRYKNDISSEQRDALLQLLKKKSHFKITPDVRRELQAASCRDVEMMETDNGLAGQPAKMYTDADVEYEG
As to B4, in the test with LTV1, the MAPPIT interaction score is 1.68.

B5: Clp (protein)
chain: MDILLANVSGLQFKAERDLIEQVGAIPLPFYGMDKSIAAVCNFITRNGQECDKGSACPFRHIRGDRTIVCKHWLRGLCKKGDQCEFLHEYDMTKMPECYFYSRFNACHNKECPFLHIDPQSKVKDCPWYKRGFCRHGPHCRHQHLRRVLCMDYLAGFCPEGPSCKHMHPHFELPPLAELGKDQLHKKLPTCHYCGELGHKANSCKQYVGSLEHRNNINAMDHSGGHSGGYSGHSGHIEGADDMQSNHHSQPHGPGFVKVPTPLEEITCYKCGNKGHYANKCPKGHLAFLSNQHSHK
Turning to B5, in the test with Jupiter, the MAPPIT interaction score is -0.085.

B6: Srp68 (protein)
chain: MVVQEDNPNTGDVQEKTETAPVAEPSKIFTVEILHMIKDAQQQHGLRHGDFQRYRGYCSRRIRRLRKALKYPQGDKRHFKRRDVTIGQLTGKKADERFIHIPLICAERAWAYAMQLKQESNTEPRKRFHLVNKLRRACFYALQLQELCNTEAFDARTKLECEAYVAWMHGTLHFELQLWKTAGEHLKRAQVVYENLGKALPEDEQELYRAKVNEFTPNLRYCAYNISGGASGGKIDEILELRAQGVLENLDVLVSQTKTESSEGLQTIDWRGRKVTVRPEKVRLFLLSAQELDKSLAKTTKQDAKIELIERILMDCKDAIQAVRDEIKQDPKLRSLTTGQTVSGVQYLLAYLSYIRHSRTLQRNLCLVEQAKLNFYDPNLQSQQNVGDGKRVRPQDLARLYEIILQNVTEMQQINGLEDDATYQSEVENLAITFKAFRCYYIALTLIDIKKWKEAVALYERASNYATEALKGKSSPEFQLQEELKKVVSAIDGCKFSAHAYSVLEDDNSEESGTTTKSQKTTKPLYERLSLYKEDQSLHTKAPNVFKLTPDMEPIPCKPIFFDLAMTYVELPSLEGKLESPGKKGASITGFVKGFLGWGGGGNK
As for B6, the MAPPIT interaction score in the test with Jheh2 is -0.0601.

B7: Pfdn5 (protein)
chain: MAATPSAPAKSEMIDLTKLSPEQLIQIKQEFEQEITNVQDSLSTLHGCQAKYAGSKEALGTFQPNWENRQILVPLTSSMYVPGRVKDLNRFVIDIGTGYYIEKDLEGSKDYFKRRVEYVQEQIEKIEKIHLQKTRFYNSVMSVLEMKQAAAAKLQSQQQSQPAVTQSS
For the molecule B7, the values for the MAPPIT interaction score with Jupiter and in the test with Pfdn2 were -0.0979 and 5.87 (active), respectively.

B8: msl-2 (protein)
chain: MAQTAYLKVTRIAMRSASNLSKRRVEELNSGLGELRQLLSCVVCCQLLVDPYSPKGKRCQHNVCRLCLRGKKHLFPSCTQCEGCSDFKTYEENRMMAAQLLCYKTLCVHLLHSALFGELAGMRPQVARELVPRIKLPPKTTQEFIREGSNISDTFDIFLPQPDLPFLKDMPTSLPAETPPTSAVTTPELPYDHHLNISDIEAEAAATAEQGHFSPLPLLPTGSRMGMLSHAGQIVIATESSESGFMDQAWTDQVDLSGTVSVSKYTNSGNNFAVSYVMPTSATTKFDPQELQIGQVVQMADSTQLAVLAAVEETVETSTQLTVLSTTVEETVETSTQLEVLTSAEEPNEISDQLANLQVEESDEALVEETVEEAEGTSIPSEVVAEHMEEDQHLDVHTSQSPTQTEMEEAVEEHVATKTQLGHVQTELQDAESLQKDFEDAKAAAEEAKEKEKDLHAISAELQKEDSDEPTLKRKRTRTLKASQAAKIEPVPSEVKTKVQSGKGALRRIRGKDKEEKVKPPKPKCRCGISGSSNTLTTCRNSRCPCYKSYNSCAGCHCVCCKNPHKEDYVESDEDDDLEDFEMPKDVPEPMTQSEEPVVAEPRQEENSMAPPDSSAPISLVPLNNLQQSQHPLVLVQNEKGEYQGFNIFQGSKPLDPVTVGFTIRVQLQHTDGFGSLPQYAYIMPTIDPPNPPAPSLSPPPPPAPDREVIEPPAKKFRTSRTRRGRANFSALDTVDELVSGGSRSNSAAGDRSSATDNAHSLFEEIMSGSDDL
With B8, the MAPPIT interaction score was 0.418 with JIL-1 and 0.135 with TrxT.

B9: CG33108 (protein)
chain: MSNISSVAPPPPPPPMIVTPSTPATTKERPVGDNITTDECTWACEYPEVQKGCYLSRVCQYTPPKHCQYYSVNSIVQVGPTCGLVALSMLLGGSPTADDLLKDAIDQEYTLNGELFSAQYLFELTRKHMPGPAACQLHVGPLDCKKVKELLKAGGCLLVPYDADVNHAPCVKNGHRAHWALIVGYLVDTQDRFYVLARHGKSRNLAVWPLDTLSQSNENLKEFAQPKGYPDDEFLLPPGGIGGSLGLNERCILVNGLPKQVIHVRWS
In the case of B9, the results for the MAPPIT interaction score with LRR (MAPPIT configuration: N-C) and with LRR (MAPPIT configuration: N-N) were 1.24 and -0.128, respectively.

B10: Hsp60B (protein)
chain: MFRSCVPKAITSSRCFARMYSKDVRFGSGVRAMMIRGVDILADAVAVTMGPKGRSVIVERPWTSPKITKDGFTVARSIALKDQHMNLGAKLVQDVADNTNESAGDGTTTATVLARAIAKEGFNQITMGANPVEIRRGVMLAVDVVKDKLKEMSKAVETREEIQQVATLSANGDTEIGRLIGEATDKVGPRGTITVKDGKRLKDELNIIQGLRFDNGYVSPFFVNSSKGSKVEFANALVMISLKKITGLSQIVKGLEQSLRQRRPLIIIAEDISGEALNALVLNKLRLGLQVCAVKSPSYGHHRKELIGDISAATGATIFGDDINYSKMEEAKLEDLGQVGEAVISKDSTMLLQGKPKTGLLEMRIQQIQDELAEKQIKPEQRDRLRQRLSALTKGVAVLHIGGGSEVEVNEKKDRVVDALNATRAAIEEGIVPGGGTAFLRCIPYLQELKTESADLQKGVDIVCNALRMPCQTIAQNAGVDGPMVVAKVLNGSEDYGYDAMGDEYCRLVEKGIIDPTKVLRTAITDAAGVASLLSTTEVVITDSRNDDLLSKLSGAGGGMDDGLDMNMGGLEELAALSGLGGMGGMGGMGGMGGMGGMGGGFGGMGAGGGMSASASNDGPTAEEMNEMVKAIPGMEQVEVRDIDSGMM
Regarding B10, the MAPPIT interaction score is 0.939 in the test with JMJD4; 1.16 in the test with Pdha; 0.845 with Pih1D1; 1.94 with Sms (pair source set: Finley_Y2H); 1.8 in the test with Sms (pair source set: Lit-BM-16).
